{
  "source": "the supplement of paper PMC9492666",
  "note": "Structures can show the parent of a compound that is named as a salt.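 Also: viability read by CCK-8 kit in 96-well plates, part of a combination screen pairing lipid-metabolism-targeting compounds with erastin.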",
  "data": [
    {"tested_on": "HCC1937", "assay": "relative cell viability, compound + erastin, vs DMSO (fraction of DMSO control); higher = less growth inhibition", "conditions": "72 h", "values": [
      {"smiles": "COc1ccc(CN2CCNCC2)c(OC)c1OC", "note": "[Trimetazidine dihydrochloride] + CCOc1ccccc1-n1c(C(C)N2CCN(C(=O)COc3ccc(Cl)cc3)CC2)nc2ccccc2c1=O [erastin]", "relative cell viability": 0.786},
      {"smiles": "Cc1cc(C)c(S(=O)(=O)N(CCc2cccc(Br)c2)Cc2ccc(-c3cccc(S(C)(=O)=O)c3)cc2)c(C)c1", "note": "+ CCOc1ccccc1-n1c(C(C)N2CCN(C(=O)COc3ccc(Cl)cc3)CC2)nc2ccccc2c1=O [erastin]", "relative cell viability": 0.537},
      {"smiles": "COc1cc(N(C)C)cc(CN(C)CCc2ccc([N+](=O)[O-])cc2)c1O", "note": "[CDC25 Phosphatase Inhibitor I] + CCOc1ccccc1-n1c(C(C)N2CCN(C(=O)COc3ccc(Cl)cc3)CC2)nc2ccccc2c1=O [erastin]", "relative cell viability": 0.663},
      {"smiles": "CCOC(=O)c1c(NC(=O)CN2CCN(C(=O)c3ccco3)CC2)sc2c1CCC2", "note": "+ CCOc1ccccc1-n1c(C(C)N2CCN(C(=O)COc3ccc(Cl)cc3)CC2)nc2ccccc2c1=O [erastin]", "relative cell viability": 0.647},
      {"smiles": "Cc1nc(Nc2cnn(C3CCNCC3)c2)nc2c1N(C)C(=O)c1cc3ccccc3cc1N2C", "note": "+ CCOc1ccccc1-n1c(C(C)N2CCN(C(=O)COc3ccc(Cl)cc3)CC2)nc2ccccc2c1=O [erastin]", "relative cell viability": 0.215},
      {"smiles": "C=CCc1ccc(O)c(-c2cc(CC=C)ccc2O)c1", "note": "[Magnolol] + CCOc1ccccc1-n1c(C(C)N2CCN(C(=O)COc3ccc(Cl)cc3)CC2)nc2ccccc2c1=O [erastin]", "relative cell viability": 0.99},
      {"smiles": "O=C(O)c1cc2c(Cl)c(N3CCN(S(=O)(=O)c4c(Cl)cccc4Cl)CC3)ccc2o1", "note": "[Vonafexor] + CCOc1ccccc1-n1c(C(C)N2CCN(C(=O)COc3ccc(Cl)cc3)CC2)nc2ccccc2c1=O [erastin]", "relative cell viability": 0.846}
    ]}
  ]
}
